This note sets out measurements from PubChem BioAssay (EPA / NIEHS).

Assay [1] addresses Myc proto-oncogene protein (Homo sapiens) (UniProt P01106). The assay can be described thus: ATG_Myc_CIS: Attagene CIS-FACTORIAL HepG2 Assay for human Myelocytomatosis (Myc) Proto-Oncogene Transcription Factor (AID 2282990). The settings on record: HepG2, Attagene cis-reporter transcription factor activity; actives raise or lower the signal. Summed up: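 Transiently transfected HepG2 cells bearing cis-promoter reporter units for endogenous transcription factors; 24 h exposure. Reporter mRNA measured by RT-PCR, 6-FAM primer extension, HpaI cut and capillary electrophoresis; bidirectional fit relative to DMSO.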

Assay [2] is described as follows: ATG_NRF2_ARE_CIS: Attagene CIS-FACTORIAL HepG2 Assay for human Nuclear Factor Erythroid 2 Related Factor 2 (NFR2) response to Antioxidant Response Elements (ARE) (AID 2282992).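 For AC50: reporter mRNA level measured by RT-PCR and capillary electrophoresis fluorescence.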 The settings on record: HepG2 Attagene ARE/NRF2 reporter, transcription factor activity; actives raise or lower the signal. Summed up: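 HepG2 cells transiently transfected with multiplexed cis-regulated reporter transcription units measure endogenous transcription factor activity. Reporter mRNA at 24 h is quantified by RT-PCR, fluorescent labelling and capillary electrophoresis, with bidirectional fitting relative to DMSO.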

The nature of assay [3]: ATG_Oct_MLP_CIS: Attagene CIS-FACTORIAL HepG2 Assay for human Octamer-Binding Transcription Factor (Oct) (AID 2282993). The settings on record: HepG2 Attagene cis-factorial Oct reporter, mRNA; actives raise or lower the signal. In a few lines: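 HepG2, transient MRTU transfection, cis promoter elements; 24 h dosing; RT-PCR/CE fluorescence read-out of reporter mRNA; fit both directions vs DMSO.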

Assay [4] has as its target Cellular tumor antigen p53 (Homo sapiens) (UniProt P04637). The assay can be described thus: ATG_p53_CIS: Attagene CIS-FACTORIAL HepG2 Assay for human p53 Transcription Factor (AID 2282994). The following applies: HepG2 p53 cis-element reporter, Attagene mRNA; actives raise or lower the signal. Summed up:
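HepG2 cells transiently transfected with multiplexed cis-regulated reporter transcription units read endogenous TF activity. After 24 h compound exposure, reporter mRNA was quantified by RT-PCR, fluorescent labelling, HpaI digestion and capillary electrophoresis; bidirectional fits versus DMSO baseline.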

The nature of assay [5]: BSK_3C_TissueFactor: BioMAP Diversity Plus: 3C Assay for Tissue Factor Biomarker Activity (AID 2282997). The following applies: BioMAP 3C HUVEC, tissue factor biomarker readout; actives raise or lower the signal. Summed up:
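Values derive from bidirectional curve fitting against DMSO of Tissue Factor ELISA signals, taken 24 h after dosing primary human umbilical vein endothelial cells.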

A short description of assay [6]: BSK_3C_uPAR: BioMAP Diversity Plus: 3C Assay for Urokinase-type plasminogen activator receptor (uPAR) Biomarker Activity (AID 2282998). The settings on record: BioMAP 3C HUVEC, uPAR biomarker ELISA; actives raise or lower the signal. Summed up:
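A multiplexed primary-cell system built on human umbilical vein endothelium was used, with chemical present for 24 h before reading. Cell-surface uPAR was detected by ELISA; signal change in either direction counted against DMSO.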

A short description of assay [7]: BSK_3C_VCAM1: BioMAP Diversity Plus: 3C Assay for Vascular cell adhesion molecule 1 (VCAM1) Biomarker Activity (AID 2282999). The settings on record: BioMAP 3C HUVEC, VCAM1 ELISA, cytokine-stimulated; actives raise or lower the signal. In a few lines:
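Human umbilical vein endothelial cells (3C system), biomarker read by ELISA 24 h after dosing; bidirectional fit against DMSO baseline. Cytotoxicity tracked by SRB total-protein staining in parallel cultures at biomarker time.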
A general note: ELISA stands for enzyme-linked immunosorbent assay.

Assay [8] can be described thus: BSK_4H_Eotaxin3: BioMAP Diversity Plus: 4H Assay for Eotaxin 3 Biomarker Activity (AID 2283000).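 For outcome: CCL26 protein level quantified by ELISA in parallel with SRB cytotoxicity check.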 The following applies: primary human endothelial cells (HUVEC); actives raise or lower the signal. In a few lines:
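Endothelial primary cells (human umbilical vein) exposed to compound for 24 h. ELISA detection of Eotaxin-3.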

The target in assay [9] is human Peroxisome Proliferator-activated Receptor delta (PPARd), PPARD (gene 5467) (UniProt Q03181). The assay can be described thus: ATG_PPARd_TRANS: Attagene TRANS-FACTORIAL HepG2 Assay for human Peroxisome Proliferator-activated Receptor delta (PPARd) (AID 2283002; active = hit-call score of the fitted dose curve at least 0.9, where 1 is the maximum). Summed up: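 HepG2 cells transiently transfected with GAL4-UAS multiplexed reporter units driven by exogenous chimeric NR-GAL4 proteins; 24 h compound exposure. Reporter mRNA measured by RT-PCR, 6-FAM primer extension, HpaI digestion and capillary electrophoresis; gain of signal fitted relative to DMSO.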
Sequence of human Peroxisome Proliferator-activated Receptor delta (PPARd), PPARD (gene 5467) (Q03181 whole entry, looked up, the tested form may be a part): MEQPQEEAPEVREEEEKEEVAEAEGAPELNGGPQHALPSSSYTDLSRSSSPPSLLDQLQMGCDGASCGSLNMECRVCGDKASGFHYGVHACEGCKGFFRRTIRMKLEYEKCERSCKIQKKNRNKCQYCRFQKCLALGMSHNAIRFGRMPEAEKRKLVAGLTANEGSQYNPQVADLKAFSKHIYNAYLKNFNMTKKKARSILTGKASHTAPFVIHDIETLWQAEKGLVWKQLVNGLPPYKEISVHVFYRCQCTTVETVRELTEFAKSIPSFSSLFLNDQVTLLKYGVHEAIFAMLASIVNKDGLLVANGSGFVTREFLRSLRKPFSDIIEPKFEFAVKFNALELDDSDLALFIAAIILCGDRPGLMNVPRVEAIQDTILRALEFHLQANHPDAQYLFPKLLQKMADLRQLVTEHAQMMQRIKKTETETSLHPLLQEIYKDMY

Read-out in assay [10]: Intercellular Adhesion Molecule 1 (ICAM1), ICAM1 (gene 3383)
The assay can be described thus: BSK_3C_ICAM1: BioMAP Diversity Plus: 3C Assay for Intercellular Adhesion Molecule 1 (ICAM1) Biomarker Activity (AID 2283003). The following applies: primary human endothelial cells (HUVEC); actives raise or lower the signal. Summed up:
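Human vascular endothelial primary cells, 3C conditions, 24 h treatment. ICAM-1 by ELISA.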

A short description of assay [11]: BSK_3C_Proliferation: Cell Proliferation Assessment in the BioMAP Diversity Plus: 3C Assay (AID 2283006).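 For AC50: potency may reflect either rise or fall in cell number versus DMSO.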 The following applies: primary human endothelial cells (HUVEC). Summed up:
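Proliferation of human vascular endothelial primary cells after 48 h dosing, quantified as SRB-stained protein at 560 nm relative to DMSO.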

Assay [12] addresses Peroxisome proliferator-activated receptor gamma (Homo sapiens) (UniProt P37231). The assay can be described thus: ATG_PPARg_TRANS: Attagene TRANS-FACTORIAL HepG2 Assay for human Peroxisome Proliferator-activated Receptor-gamma (PPARg) (AID 2283007; active = hit-call score of the fitted dose curve at least 0.9, where 1 is the maximum). In a few lines: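 Chimeric NR-Gal4 transactivation is measured in transiently transfected HepG2 cells by reporter mRNA induction at 24 h. Detection uses RT-PCR with fluorescent labelling and capillary electrophoresis; DMSO defines baseline.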

In assay [13] the target is Nuclear receptor subfamily 1 group I member 2 (Homo sapiens) (UniProt O75469). Kind of assay: ATG_PXR_TRANS: Attagene TRANS-FACTORIAL HepG2 Assay for human Pregnane X Receptor (PXR) (AID 2283008; active = hit-call score of the fitted dose curve at least 0.9, where 1 is the maximum). In a few lines:
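HepG2 cells transiently transfected with multiple reporter units, here a PXR-GAL4 chimera driving a GAL4-UAS reporter; 24 h compound exposure. Reporter mRNA measured by RT-PCR, FAM labelling and capillary electrophoresis; gain of signal fitted against DMSO baseline.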

A short description of assay [14]: ATG_NF_kB_CIS: Attagene CIS-FACTORIAL HepG2 Assay for human Nuclear Factor Kappa B (NF-kB) (AID 2282991). The following applies: HepG2 Attagene cis-factorial NF-kB reporter mRNA; actives raise or lower the signal. Summed up:
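DMSO served as negative control and baseline for bidirectional curve fitting. Transiently transfected HepG2 cells were dosed for 24 h, then reporter transcripts were measured by RT-PCR with capillary electrophoresis detection.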

For assay [15], the target named is human Retinoic Acid Receptor beta (RARb), RARB (gene 5915) (UniProt P10826). The assay can be described thus: ATG_RARb_TRANS: Attagene TRANS-FACTORIAL HepG2 Assay for human Retinoic Acid Receptor beta (AID 2283004; active = hit-call score of the fitted dose curve at least 0.9, where 1 is the maximum). In a few lines:
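HepG2, transient MRTU transfection, NR–Gal4 chimera, 24 h treatment; RT-PCR plus CE fluorescence detection of reporter mRNA; gain of signal vs DMSO.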

Assay [16] deals with human RAR-related Orphan Receptor gamma (RORg), RORC (gene 6097) (UniProt P51449). Kind of assay: ATG_RORg_TRANS: Attagene TRANS-FACTORIAL HepG2 Assay for human RAR-related Orphan Receptor gamma (RORg) (AID 2283011; active = hit-call score of the fitted dose curve at least 0.9, where 1 is the maximum). Summed up: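 Activity is scored as increase in GAL4-UAS reporter mRNA over DMSO, detected by fluorescent RT-PCR and capillary electrophoresis in HepG2 cells transiently expressing a RORg-Gal4 chimera, 24 h after dosing.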
Sequence of human RAR-related Orphan Receptor gamma (RORg), RORC (gene 6097) (P51449 whole entry, looked up, the tested form may be a part): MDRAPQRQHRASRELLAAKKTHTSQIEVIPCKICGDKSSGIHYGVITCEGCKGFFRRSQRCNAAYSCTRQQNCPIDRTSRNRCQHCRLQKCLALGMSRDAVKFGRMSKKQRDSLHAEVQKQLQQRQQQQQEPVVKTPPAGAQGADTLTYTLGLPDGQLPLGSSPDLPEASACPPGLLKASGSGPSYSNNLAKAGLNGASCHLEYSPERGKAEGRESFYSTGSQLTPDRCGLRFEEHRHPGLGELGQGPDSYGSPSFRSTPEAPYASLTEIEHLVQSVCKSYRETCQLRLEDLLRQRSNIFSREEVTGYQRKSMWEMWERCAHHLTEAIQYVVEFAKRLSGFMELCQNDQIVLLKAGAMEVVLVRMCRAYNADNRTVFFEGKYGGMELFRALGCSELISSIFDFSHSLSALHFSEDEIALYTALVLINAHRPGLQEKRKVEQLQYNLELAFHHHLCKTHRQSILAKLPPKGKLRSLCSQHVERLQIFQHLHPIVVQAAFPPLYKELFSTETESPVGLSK

Assay [17] has as its target Retinoic acid receptor alpha (Homo sapiens) (UniProt P10276). The assay can be described thus: ATG_RARa_TRANS: Attagene TRANS-FACTORIAL HepG2 Assay for human Retinoic Acid Receptor alpha (RARa) (AID 2283005; active = hit-call score of the fitted dose curve at least 0.9, where 1 is the maximum;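 for AC50: potency for increased reporter signal meaning RARa activation over DMSO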). Summed up: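 HepG2 transiently transfected with multiplex GAL4-UAS reporter units including a human RARa–GAL4 chimera; 24 h compound exposure. Reporter mRNA quantified by RT-PCR, 6-FAM labeling and capillary electrophoresis; gain of signal versus DMSO.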

The target in assay [18] is human Retinoic Acid Receptor gamma (RARg), RARG (gene 5916) (UniProt P13631). The assay can be described thus: ATG_RARg_TRANS: Attagene TRANS-FACTORIAL HepG2 Assay for human Retinoic Acid Receptor gamma (RARg) (AID 2283009; active = hit-call score of the fitted dose curve at least 0.9, where 1 is the maximum;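 for AC50: AC50 is for reporter induction above DMSO meaning RARg activation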). In a few lines: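 HepG2, RARg-GAL4 TRANS system, 24 h exposure; reporter mRNA by RT-PCR + CE fluorescence; increase over DMSO.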
Sequence of human Retinoic Acid Receptor gamma (RARg), RARG (gene 5916) (P13631 whole entry, looked up, the tested form may be a part): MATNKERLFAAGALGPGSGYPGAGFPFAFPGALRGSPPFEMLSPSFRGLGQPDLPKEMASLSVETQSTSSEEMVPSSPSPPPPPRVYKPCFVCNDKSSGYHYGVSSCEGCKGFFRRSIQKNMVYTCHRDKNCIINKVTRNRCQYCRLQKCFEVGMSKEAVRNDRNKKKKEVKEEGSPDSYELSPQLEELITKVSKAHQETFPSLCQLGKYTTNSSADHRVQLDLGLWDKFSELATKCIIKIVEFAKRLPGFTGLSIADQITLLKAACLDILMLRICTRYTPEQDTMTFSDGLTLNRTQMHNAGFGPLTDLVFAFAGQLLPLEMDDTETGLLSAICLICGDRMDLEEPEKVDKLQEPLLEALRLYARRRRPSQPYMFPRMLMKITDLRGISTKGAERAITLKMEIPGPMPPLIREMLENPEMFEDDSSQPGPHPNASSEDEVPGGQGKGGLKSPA
The target of assay [19] is human RAR-related Orphan Receptor beta (RORb), RORB (gene 6096) (UniProt Q92753). Kind of assay: ATG_RORb_TRANS: Attagene TRANS-FACTORIAL HepG2 Assay for human RAR-related Orphan Receptor beta (RORb) (AID 2283010; active = hit-call score of the fitted dose curve at least 0.9, where 1 is the maximum). In a few lines:
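In this TRANS-format test, human HepG2 cells express chimeric NR-Gal4 fusion proteins driving GAL4-UAS reporters. After 24 h dosing, reporter transcripts are measured by fluorescent RT-PCR/capillary electrophoresis, with DMSO as negative control.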

In assay [20] the target is human Peroxisome Proliferator-activated Receptor alpha (PPARa), PPARA (gene 5465) (UniProt Q07869). The assay can be described thus: ATG_PPARa_TRANS: Attagene TRANS-FACTORIAL HepG2 Assay for human Peroxisome Proliferator-activated Receptor alpha (PPARa) (AID 2283001; active = hit-call score of the fitted dose curve at least 0.9, where 1 is the maximum). Summed up: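 Measures transcriptional activity of an exogenous chimeric PPARa-Gal4 protein in transiently transfected HepG2 cells after 24 h dosing. Reporter mRNA quantified via RT-PCR and capillary electrophoresis; DMSO served as negative control.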

One may read the AC50 as the concentration at which the activity in the assay is half-maximal.

“And” between values parts separate entries of the source, which are not always exact repeats. Equal entries are not always repeated. Results filed as inconclusive are left out. The source made the active and inactive calls. Rule for the calls, unless noted: active = hit-call score of the fitted dose curve at least 0.9, where 1 is the maximum; inactive = score below 0.9.

Sequence of Cellular tumor antigen p53 (Homo sapiens) (P04637 whole entry, looked up): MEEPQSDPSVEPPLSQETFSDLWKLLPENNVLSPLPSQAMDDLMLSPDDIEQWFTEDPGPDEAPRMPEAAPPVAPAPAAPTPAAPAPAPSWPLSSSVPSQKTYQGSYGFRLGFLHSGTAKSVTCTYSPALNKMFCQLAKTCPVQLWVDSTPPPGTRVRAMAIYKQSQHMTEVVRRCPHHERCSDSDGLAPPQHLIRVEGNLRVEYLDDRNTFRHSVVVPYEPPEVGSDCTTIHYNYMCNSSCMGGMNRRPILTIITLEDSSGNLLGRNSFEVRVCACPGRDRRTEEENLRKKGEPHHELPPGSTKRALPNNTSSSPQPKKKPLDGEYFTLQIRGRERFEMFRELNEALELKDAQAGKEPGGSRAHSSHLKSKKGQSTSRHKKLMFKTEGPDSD
Sequence of Myc proto-oncogene protein (Homo sapiens) (P01106 whole entry, looked up): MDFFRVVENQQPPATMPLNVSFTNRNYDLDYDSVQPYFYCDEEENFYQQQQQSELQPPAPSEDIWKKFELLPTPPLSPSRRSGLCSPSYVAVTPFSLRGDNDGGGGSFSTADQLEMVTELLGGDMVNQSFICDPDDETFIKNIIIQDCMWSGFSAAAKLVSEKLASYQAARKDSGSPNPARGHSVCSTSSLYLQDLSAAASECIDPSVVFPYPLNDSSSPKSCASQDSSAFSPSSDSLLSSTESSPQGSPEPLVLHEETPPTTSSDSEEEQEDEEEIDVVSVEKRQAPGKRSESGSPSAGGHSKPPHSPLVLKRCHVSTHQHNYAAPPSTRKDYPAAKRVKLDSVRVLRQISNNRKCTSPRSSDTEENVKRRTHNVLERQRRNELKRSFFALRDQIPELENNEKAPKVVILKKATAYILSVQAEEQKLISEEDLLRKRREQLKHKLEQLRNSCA
Sequence of Nuclear receptor subfamily 1 group I member 2 (Homo sapiens) (O75469 whole entry, looked up, the tested form may be a part): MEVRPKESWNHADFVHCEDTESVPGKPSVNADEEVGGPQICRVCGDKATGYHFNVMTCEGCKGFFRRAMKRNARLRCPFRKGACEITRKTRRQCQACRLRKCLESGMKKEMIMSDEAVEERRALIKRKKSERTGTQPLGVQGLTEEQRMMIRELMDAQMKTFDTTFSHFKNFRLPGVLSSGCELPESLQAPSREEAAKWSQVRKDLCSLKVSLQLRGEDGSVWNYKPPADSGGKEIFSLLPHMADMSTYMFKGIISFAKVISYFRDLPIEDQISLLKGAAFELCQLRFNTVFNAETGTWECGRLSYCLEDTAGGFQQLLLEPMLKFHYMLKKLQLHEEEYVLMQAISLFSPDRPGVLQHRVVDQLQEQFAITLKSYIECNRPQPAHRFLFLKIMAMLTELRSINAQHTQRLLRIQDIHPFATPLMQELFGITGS
Sequence of Retinoic acid receptor alpha (Homo sapiens) (P10276 whole entry, looked up, the tested form may be a part): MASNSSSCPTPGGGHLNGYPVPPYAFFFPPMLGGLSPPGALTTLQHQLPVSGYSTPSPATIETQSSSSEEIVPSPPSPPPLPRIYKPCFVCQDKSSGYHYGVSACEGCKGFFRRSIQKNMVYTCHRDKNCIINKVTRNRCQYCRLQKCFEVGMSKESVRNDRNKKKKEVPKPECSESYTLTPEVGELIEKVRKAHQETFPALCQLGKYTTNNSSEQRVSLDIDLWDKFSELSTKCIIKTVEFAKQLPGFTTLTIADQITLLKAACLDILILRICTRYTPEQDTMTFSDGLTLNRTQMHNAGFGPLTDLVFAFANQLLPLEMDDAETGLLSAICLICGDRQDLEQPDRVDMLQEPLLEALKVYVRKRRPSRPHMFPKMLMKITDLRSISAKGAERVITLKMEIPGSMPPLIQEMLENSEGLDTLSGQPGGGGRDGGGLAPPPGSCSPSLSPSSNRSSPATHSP
Sequence of human Retinoic Acid Receptor beta (RARb), RARB (gene 5915) (P10826 whole entry, looked up, the tested form may be a part): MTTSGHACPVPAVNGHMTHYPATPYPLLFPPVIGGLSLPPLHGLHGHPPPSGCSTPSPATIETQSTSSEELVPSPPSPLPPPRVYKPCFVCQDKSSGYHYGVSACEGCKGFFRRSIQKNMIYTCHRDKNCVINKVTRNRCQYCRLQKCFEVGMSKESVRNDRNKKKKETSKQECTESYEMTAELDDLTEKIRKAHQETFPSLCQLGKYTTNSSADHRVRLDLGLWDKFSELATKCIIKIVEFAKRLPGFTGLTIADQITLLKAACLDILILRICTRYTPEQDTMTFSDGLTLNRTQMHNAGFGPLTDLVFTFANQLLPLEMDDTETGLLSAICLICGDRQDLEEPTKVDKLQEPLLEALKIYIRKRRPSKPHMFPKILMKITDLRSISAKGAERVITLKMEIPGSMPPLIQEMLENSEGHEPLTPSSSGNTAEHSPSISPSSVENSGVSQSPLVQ
Sequence of human RAR-related Orphan Receptor beta (RORb), RORB (gene 6096) (Q92753 whole entry, looked up, the tested form may be a part): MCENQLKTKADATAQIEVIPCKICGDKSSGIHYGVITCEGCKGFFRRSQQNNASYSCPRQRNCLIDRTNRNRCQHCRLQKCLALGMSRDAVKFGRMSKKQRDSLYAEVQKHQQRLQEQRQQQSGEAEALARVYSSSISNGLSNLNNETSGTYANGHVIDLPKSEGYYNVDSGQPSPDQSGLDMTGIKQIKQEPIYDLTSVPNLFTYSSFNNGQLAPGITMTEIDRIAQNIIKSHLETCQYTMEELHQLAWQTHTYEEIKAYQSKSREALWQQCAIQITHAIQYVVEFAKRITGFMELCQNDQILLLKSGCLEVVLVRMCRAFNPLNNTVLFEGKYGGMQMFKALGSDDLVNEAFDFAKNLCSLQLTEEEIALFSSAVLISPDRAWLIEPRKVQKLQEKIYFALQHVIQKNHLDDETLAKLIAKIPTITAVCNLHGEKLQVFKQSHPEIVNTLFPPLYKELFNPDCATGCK
Sequence of Peroxisome proliferator-activated receptor gamma (Homo sapiens) (P37231 whole entry, looked up, the tested form may be a part): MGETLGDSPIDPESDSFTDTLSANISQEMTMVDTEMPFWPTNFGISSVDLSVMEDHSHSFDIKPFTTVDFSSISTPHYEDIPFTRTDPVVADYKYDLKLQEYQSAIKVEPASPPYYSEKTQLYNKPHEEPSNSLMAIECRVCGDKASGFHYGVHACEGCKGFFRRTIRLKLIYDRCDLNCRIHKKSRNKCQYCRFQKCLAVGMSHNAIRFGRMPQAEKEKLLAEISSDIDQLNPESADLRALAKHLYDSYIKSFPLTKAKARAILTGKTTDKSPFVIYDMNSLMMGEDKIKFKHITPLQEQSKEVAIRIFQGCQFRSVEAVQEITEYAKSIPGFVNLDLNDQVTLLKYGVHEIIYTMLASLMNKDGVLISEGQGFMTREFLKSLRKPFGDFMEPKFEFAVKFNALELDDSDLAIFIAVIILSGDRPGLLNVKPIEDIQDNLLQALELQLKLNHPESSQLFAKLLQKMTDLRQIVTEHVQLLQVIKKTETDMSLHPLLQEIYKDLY

As for `O=C(CCCCCCCCc1cccnc1)N1CCC(C=C(c2ccccc2)c2ccccc2)CC1`, the AC50 in assay [1] was 8.5 µM (active); in assay [2] it was 4.68 µM (active); in assay [3], 8.91 µM (active); in [4], 19.3 µM (active); in assay [5] it was 8.68 µM (active); in [6], 7.01 µM (active). Besides, the AC50 is 14.3 µM (active) in [7]; 9.64 µM (active) in [8]; 15.4 µM (active) in assay [10]; 5.66 µM (active) in [11]; 1.41 µM (active) in assay [12]; 1.08 µM (active) in assay [13]. Further, the outcome in [9] was inactive.

In the case of `O=C1OC(=O)C2C3C=CC(C3)C12` (centres undefined), the result in assay [1], in assay [2], in [3], in [4], in assay [5] and in assay [6] was inactive. In addition, the outcome in assay [7], in assay [8], in assay [9], in assay [10], in assay [11] and in [13] was inactive.

As for `O=C(O)c1cccc(Oc2ccccc2)c1`, the result in [1], in [14], in [2], in assay [3], in [4] and in assay [5] was inactive. The outcome in assay [6], in [7], in assay [8], in [10], in [15] and in [11] was inactive. Besides, the result in [16] was inactive.

Take `C1=CCCC=CCCC=CCC1`: the call in assay [1], in assay [14], in [3], in [4], in [6] and in [7] was inactive. Moreover, the outcome in [8], in assay [10], in assay [15], in assay [17] and in assay [11] was inactive. Further, the AC50 is 159 µM (active) in assay [2], 56.5 µM (active) in assay [13] and 26.9 µM (active) in assay [18].

In the case of `CCn1nc(Cc2ccccc2)cc1C1CCN(C[C@H]2C[C@H](N(C)[C@@H](C(=O)O)C(C)C)C[C@@H]2c2cccc(F)c2)CC1`, the compound was called inactive in [1], in assay [6], in assay [8], in assay [9], in assay [10] and in assay [11]. The compound was called inactive in assay [13]. In addition, the figures for the AC50 in assay [14] and in [2] were 38.2 µM (active) and 51.5 µM (active), respectively.

As for `Cn1cnc([N+](=O)[O-])c1Sc1ncnc2nc[nH]c12`, the call in assay [1], in assay [14], in assay [4], in [6], in [7] and in [8] was inactive. Also, the call in assay [9], in assay [10], in [15], in [17] and in [19] was inactive. For the same compound, the concentration at half-maximal activity (AC50) was 29.5 µM (active) in assay [2]; 6.59 µM (active) and 2.94 µM (active) and 9.77 µM (active) in [11]; 29.8 µM (active) in assay [13]; 26.1 µM (active) in [18].

`O=c1n(CC2CO2)c(=O)n(CC2CO2)c(=O)n1CC1CO1` (centres undefined): the AC50 in [1] is 58.4 µM (active); in [14], 31.7 µM (active); in [2], 7.56 µM (active); in [3], 48.5 µM (active); in assay [5], 11.3 µM (active); in assay [6], 20 µM (active). For the same compound, the concentration at half-maximal activity (AC50) in assay [8] is 23.2 µM (active); in [11] it was 1.46 µM (active). Moreover, the compound was classed as inactive in assay [20], in assay [9], in assay [10], in [12] and in assay [19].

As for `CC(C)CCCCCCCOC(=O)CCCCC(=O)OCCCCCCCC(C)C`, the result in assay [1], in assay [14], in assay [2], in assay [3], in assay [4] and in assay [5] was inactive. Further, the outcome in [6], in [7], in assay [8], in [10], in [15] and in [11] was inactive. The compound was called inactive in assay [18] and in [16]. Also, the AC50 in assay [17] is 28.8 µM (active).
